Reference: the supplement of paper PMC10849652
The full data set covers some 8,800 targets. This sample favours those with a hit. About 0.5% of all pairs of compound and target were hits.

Legend:
Assay in all cases: log2 fold change, soluble protein after heating vs DMSO (PISA); higher = thermal stabilisation; K562 lysate, 10 uM; active = over 0.2 and 3.5 SD of the protein, either way, in both replicates (recomputed)
[1] = compound: C#Cc1cccc(Nc2ncnc3cc(OCCOC)c(OCCOC)cc23)c1 [erlotinib]
Method in brief: (§1)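 Thermal stability, expressed as log-two fold change relative to solvent controls, is given from duplicates. Crude K562 extract in PBS pH 7.4 with 1 mM MgCl2, at 1 mg/mL protein, was treated with 10 μM compound for 30 min and heated in aliquots for 3 min across 48°C-58°C. After pooling, adjustment to 0.5% NP-40 at 4°C and centrifugation at 21,000xg for 90 min, supernatant protein was measured by TMTpro 16plex LC-MS/MS with channel sums equalised.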

[2] = compound: C/C(=N\NC(=O)C1=CC(=CC=C1)S(=O)(=O)N2CCOCC2)/C3=C(C=CC(=C3)Cl)O
Method in brief: as §1

[3] = compound: C1=CC(=CC=C1C2=NC3=C(N2)C=C(C=C3)C(=O)N)OC4=CC=C(C=C4)Cl
Method in brief: as §1

[4] = compound: C1=CC2=C(C=CC(=C2)/C=C\3/C(=O)NC(=NCC4=CC=CS4)S3)N=C1
Method in brief: as §1

[5] = compound: C1=CC2=NC=CN=C2C=C1/C=C/3\C(=O)NC(=O)S3
Method in brief: as §1

[6] = compound: C1=CC=C(C=C1)C2=NC(=C(N2)C3=CC=NC=C3)C4=CC(=C(C=C4)Cl)O
Method in brief: as §1

[7] = compound: C1=CC=C2C(=C1)C3=NNC4=CC=CC(=C43)C2=O
Method in brief: as §1

[8] = compound: C1CCN(C1)C(=O)NC2=CC=CC(=C2)NC3=NC=C(C(=N3)NCCC4=CN=CN4)Br
Method in brief: as §1

[9] = compound: C1CN(CCC1(CC2=CC=C(C=C2)Cl)N)C3=NC=NC4=C3C=CN4
Method in brief: as §1

[10] = compound: C1COCCN1CCN2C3=CC=CC=C3N=C2NC(=O)C4=CC(=CC=C4)[N+](=O)[O-] [IRAK-1-4 Inhibitor I]
Method in brief: as §1

[11] = compound: C=CC(=O)N1CCC[C@@H](n2nc(-c3ccc(Oc4ccccc4)cc3)c3c(N)ncnc32)C1 [ibrutinib]
Method in brief: as §1

[12] = compound: CC(=O)c1cnc2ccc(-c3cc(Cl)c(O)c(Cl)c3)nc2c1N[C@H]1CC[C@H](CN(C)C)CC1
Method in brief: as §1

[13] = compound: CC(C)(C)Cn1c(N)nc2ccc(-c3[nH]c(C(C)(C)C)nc3-c3ccc(F)cc3)nc21 [ralimetinib]
Method in brief: as §1

[14] = compound: CC(C)(O)CC(=O)NCCn1ccc2ncnc(Nc3ccc(Oc4cccc(C(F)(F)F)c4)c(Cl)c3)c21
Method in brief: as §1

[15] = compound: CC(C)C1=C2N=C(C=C(N2N=C1)NCC3=CC=CC=C3)NCCCCCCN
Method in brief: as §1

[16] = compound: CC1=C(C(CC(=O)N1)C2=CC=C(C=C2)C(F)(F)F)C(=O)NC3=C(C=C4C(=C3)C=NN4)F
Method in brief: as §1

[17] = compound: CC1=C(C2=C(C=C1)C(=O)C3=CC=CC=C3N2CCCN)C
Method in brief: as §1

[18] = compound: CC1=C(C=C(C=C1)NC(=O)C2=CC(=CC=C2)C(C)(C)C#N)NC3=CC4=C(C=C3)N=CN(C4=O)C
Method in brief: as §1

[19] = compound: CC1=C(C=C(C=C1)NC(=O)C2=CC(=CC=C2)N(C)C)NC(=O)C3=CC=C(C=C3)O
Method in brief: as §1

[20] = compound: CC1=CC=C(C=C1)SC2=C3C=C(SC3=CN=C2)C(=O)N
Method in brief: as §1

Measured: log2 fold change

TBCE (UniProt Q15813)
inactive: [1] 0.02 | [2] 0.049 | [3] -0.016 | [4] 0.004 | [5] 0.014 | [6] 0.001 | [7] -0.07 | [8] -0.027 | [9] 0.038 | [10] -0.002 | [11] -0.027 | [12] 0.004 | [13] 0.037 | [14] 0.01 | [15] -0.004 | [16] 0.003 | [17] 0.004 | [18] -0.007 | [19] 0.025 | [20] -0.016

TBL3 (UniProt Q12788)
Chain of UniProt Q12788 (Q12788 whole entry, looked up): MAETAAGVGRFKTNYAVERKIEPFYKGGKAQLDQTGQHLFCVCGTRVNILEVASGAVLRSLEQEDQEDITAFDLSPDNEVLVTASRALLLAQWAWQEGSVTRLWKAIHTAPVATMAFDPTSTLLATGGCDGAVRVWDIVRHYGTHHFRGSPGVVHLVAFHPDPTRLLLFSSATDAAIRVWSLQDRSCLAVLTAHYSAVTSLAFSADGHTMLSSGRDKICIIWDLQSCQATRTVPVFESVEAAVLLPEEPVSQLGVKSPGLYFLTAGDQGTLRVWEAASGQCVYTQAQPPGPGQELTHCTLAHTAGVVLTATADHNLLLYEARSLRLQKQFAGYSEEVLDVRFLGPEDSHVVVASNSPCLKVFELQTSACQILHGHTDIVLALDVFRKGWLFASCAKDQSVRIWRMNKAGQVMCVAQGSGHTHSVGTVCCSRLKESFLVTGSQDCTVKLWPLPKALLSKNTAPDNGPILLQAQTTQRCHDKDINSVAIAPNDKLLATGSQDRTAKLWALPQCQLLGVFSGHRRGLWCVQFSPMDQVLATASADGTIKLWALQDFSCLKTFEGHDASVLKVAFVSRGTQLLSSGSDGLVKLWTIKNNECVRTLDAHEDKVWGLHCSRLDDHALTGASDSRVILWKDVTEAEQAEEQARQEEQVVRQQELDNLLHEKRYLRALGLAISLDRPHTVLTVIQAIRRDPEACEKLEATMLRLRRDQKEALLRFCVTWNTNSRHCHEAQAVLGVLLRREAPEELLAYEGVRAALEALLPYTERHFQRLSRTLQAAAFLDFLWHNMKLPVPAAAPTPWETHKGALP
inactive: [1] 0.082 | [2] -0.001 | [3] -0.071 | [4] 0.037 | [5] 0.012 | [6] 0.017 | [7] 0.043 | [8] 0.074 | [9] -0.016 | [10] 0.01 | [11] -0.006 | [12] -0.016 | [13] 0.027 | [14] 0.001 | [15] 0.026 | [16] 0.013 | [17] -0.017 | [18] 0.027 | [19] 0.046 | [20] 0.008

TRAPPC10 (UniProt P48553)
inactive: [1] 0.066 | [2] 0.031 | [3] 0.027 | [4] 0.045 | [5] 0.018 | [6] 0.004 | [7] -0.058 | [8] 0.057 | [9] 0.005 | [10] 0.013 | [11] -0.006 | [12] -0.004 | [13] 0.025 | [14] -0.03 | [15] 0.027 | [16] 0.002 | [17] -0.029 | [18] 0.019 | [19] 0.02 | [20] -0.004

TGFBRAP1 (UniProt Q8WUH2)
Chain of UniProt Q8WUH2 (Q8WUH2 whole entry, looked up): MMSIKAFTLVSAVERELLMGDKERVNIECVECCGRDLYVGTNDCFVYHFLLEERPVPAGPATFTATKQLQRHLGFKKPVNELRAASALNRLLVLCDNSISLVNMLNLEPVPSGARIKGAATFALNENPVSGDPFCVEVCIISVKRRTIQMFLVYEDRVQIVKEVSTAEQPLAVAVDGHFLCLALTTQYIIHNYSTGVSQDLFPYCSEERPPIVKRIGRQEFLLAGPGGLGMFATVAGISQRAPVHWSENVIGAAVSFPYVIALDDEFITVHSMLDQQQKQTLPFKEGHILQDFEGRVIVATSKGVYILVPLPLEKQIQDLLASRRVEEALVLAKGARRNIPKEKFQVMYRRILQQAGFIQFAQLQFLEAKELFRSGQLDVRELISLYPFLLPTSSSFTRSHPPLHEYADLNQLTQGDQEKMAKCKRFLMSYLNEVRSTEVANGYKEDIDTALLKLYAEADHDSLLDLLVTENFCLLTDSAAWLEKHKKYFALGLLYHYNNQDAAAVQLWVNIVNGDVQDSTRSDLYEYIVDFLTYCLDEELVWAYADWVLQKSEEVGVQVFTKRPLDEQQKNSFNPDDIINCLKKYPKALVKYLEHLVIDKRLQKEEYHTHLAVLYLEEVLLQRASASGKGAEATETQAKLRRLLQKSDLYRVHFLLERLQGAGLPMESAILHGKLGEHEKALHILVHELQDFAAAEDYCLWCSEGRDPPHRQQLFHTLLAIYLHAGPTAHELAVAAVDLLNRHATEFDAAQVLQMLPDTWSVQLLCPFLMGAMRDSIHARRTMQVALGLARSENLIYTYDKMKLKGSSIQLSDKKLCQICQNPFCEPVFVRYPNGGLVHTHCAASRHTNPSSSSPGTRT
inactive: [1] 0.015 | [2] 0.057 | [3] -0.016 | [4] -0.002 | [5] -0.018 | [6] -0.02 | [7] -0.056 | [8] 0.023 | [9] 0.006 | [10] -0.026 | [11] 0.002 | [12] 0.022 | [13] 0.011 | [14] 0.025 | [15] -0.014 | [16] 0.007 | [17] 0.015 | [18] -0.005 | [19] 0.009 | [20] -0.012

THOC5 (UniProt Q13769)
Chain of UniProt Q13769 (Q13769 whole entry, looked up): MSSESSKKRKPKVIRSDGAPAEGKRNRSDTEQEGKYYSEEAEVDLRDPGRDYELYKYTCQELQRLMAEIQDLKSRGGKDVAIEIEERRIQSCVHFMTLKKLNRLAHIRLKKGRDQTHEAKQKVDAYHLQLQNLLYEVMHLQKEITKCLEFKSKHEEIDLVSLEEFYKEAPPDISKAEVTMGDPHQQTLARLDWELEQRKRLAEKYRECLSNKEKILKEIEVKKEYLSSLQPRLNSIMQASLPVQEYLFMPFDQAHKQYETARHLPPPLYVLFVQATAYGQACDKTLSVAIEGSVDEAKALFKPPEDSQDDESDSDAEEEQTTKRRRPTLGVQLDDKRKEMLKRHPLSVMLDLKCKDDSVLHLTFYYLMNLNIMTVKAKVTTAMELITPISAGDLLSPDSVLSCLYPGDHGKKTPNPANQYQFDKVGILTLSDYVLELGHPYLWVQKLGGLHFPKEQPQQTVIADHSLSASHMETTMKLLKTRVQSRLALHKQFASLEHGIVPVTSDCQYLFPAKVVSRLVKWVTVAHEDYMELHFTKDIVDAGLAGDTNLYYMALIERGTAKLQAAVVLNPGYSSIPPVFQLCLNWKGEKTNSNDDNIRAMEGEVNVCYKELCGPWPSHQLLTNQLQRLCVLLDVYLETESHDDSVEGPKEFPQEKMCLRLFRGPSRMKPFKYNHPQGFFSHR
inactive: [1] 0.013 | [2] -0.105 | [3] 0.036 | [4] -0.035 | [5] 0.008 | [6] -0.001 | [7] -0.016 | [8] 0.005 | [9] 0.001 | [10] -0.012 | [11] 0.023 | [12] 0.004 | [13] 0.015 | [14] -0.011 | [15] 0.008 | [16] -0.011 | [17] -0.002 | [18] 0.004 | [19] 0.018 | [20] -0.001

TUBB6 (UniProt Q9BUF5)
inactive: [1] 0.039 | [2] 0.051 | [3] -0.002 | [4] 0.017 | [5] 0 | [6] 0.005 | [7] 0.009 | [8] -0.013 | [9] 0.057 | [10] -0.003 | [11] -0.005 | [12] 0.012 | [13] 0.023 | [14] -0.038 | [15] 0.027 | [16] 0.012 | [17] 0.025 | [18] -0.024 | [19] -0.009 | [20] 0.025

TUBB (UniProt P07437)
Chain of UniProt P07437 (P07437 whole entry, looked up): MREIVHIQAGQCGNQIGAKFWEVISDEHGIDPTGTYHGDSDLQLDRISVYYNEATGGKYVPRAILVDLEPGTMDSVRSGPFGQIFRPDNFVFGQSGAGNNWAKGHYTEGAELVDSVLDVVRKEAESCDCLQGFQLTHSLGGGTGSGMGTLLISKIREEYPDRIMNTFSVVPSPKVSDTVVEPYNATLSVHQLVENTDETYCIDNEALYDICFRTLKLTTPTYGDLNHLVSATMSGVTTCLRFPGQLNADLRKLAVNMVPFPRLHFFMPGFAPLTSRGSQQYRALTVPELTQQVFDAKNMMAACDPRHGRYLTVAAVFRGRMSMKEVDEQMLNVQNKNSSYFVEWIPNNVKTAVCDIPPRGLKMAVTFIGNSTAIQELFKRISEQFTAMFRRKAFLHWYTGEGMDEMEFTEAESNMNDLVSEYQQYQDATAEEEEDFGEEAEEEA
inactive: [1] 0.029 | [2] -0.017 | [3] 0.014 | [4] -0.006 | [5] 0.008 | [6] 0.008 | [7] -0.03 | [8] 0.006 | [9] 0.043 | [10] 0.027 | [11] -0.013 | [12] 0.011 | [13] 0.038 | [14] -0.009 | [15] 0.037 | [16] 0.049 | [17] 0.003 | [18] 0.007 | [19] 0.014 | [20] 0.009

TSPAN13 (UniProt O95857)
Chain of UniProt O95857 (O95857 whole entry, looked up): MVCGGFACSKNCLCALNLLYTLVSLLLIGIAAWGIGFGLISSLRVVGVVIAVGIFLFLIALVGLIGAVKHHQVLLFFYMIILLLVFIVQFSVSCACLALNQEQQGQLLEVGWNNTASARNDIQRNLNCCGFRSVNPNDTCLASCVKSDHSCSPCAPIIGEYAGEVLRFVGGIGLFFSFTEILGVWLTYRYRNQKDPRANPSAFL
inactive: [1] 0.002 | [2] 0.053 | [3] 0.06 | [4] 0.003 | [5] -0.002 | [6] 0.008 | [7] -0.167 | [8] 0.202 | [9] -0.053 | [10] -0.051 | [11] 0.018 | [12] -0.001 | [13] -0.048 | [14] -0.044 | [15] -0.083 | [16] 0.102 | [17] 0.036 | [18] 0.088 | [19] 0 | [20] -0.043

TRAF2 isoform 2 (UniProt Q12933)
inactive: [1] 0.026 | [2] -0.002 | [3] 0.008 | [4] 0.013 | [5] -0.016 | [6] -0.01 | [7] -0.015 | [8] -0.008 | [9] 0.029 | [10] 0.033 | [11] -0.026 | [12] -0.002 | [13] 0.022 | [14] -0.022 | [15] -0.051 | [16] -0.004 | [17] -0.028 | [18] 0.029 | [19] -0.009 | [20] -0.006

THEMIS2 (UniProt Q5TEJ8)
Chain of UniProt Q5TEJ8 (Q5TEJ8 whole entry, looked up): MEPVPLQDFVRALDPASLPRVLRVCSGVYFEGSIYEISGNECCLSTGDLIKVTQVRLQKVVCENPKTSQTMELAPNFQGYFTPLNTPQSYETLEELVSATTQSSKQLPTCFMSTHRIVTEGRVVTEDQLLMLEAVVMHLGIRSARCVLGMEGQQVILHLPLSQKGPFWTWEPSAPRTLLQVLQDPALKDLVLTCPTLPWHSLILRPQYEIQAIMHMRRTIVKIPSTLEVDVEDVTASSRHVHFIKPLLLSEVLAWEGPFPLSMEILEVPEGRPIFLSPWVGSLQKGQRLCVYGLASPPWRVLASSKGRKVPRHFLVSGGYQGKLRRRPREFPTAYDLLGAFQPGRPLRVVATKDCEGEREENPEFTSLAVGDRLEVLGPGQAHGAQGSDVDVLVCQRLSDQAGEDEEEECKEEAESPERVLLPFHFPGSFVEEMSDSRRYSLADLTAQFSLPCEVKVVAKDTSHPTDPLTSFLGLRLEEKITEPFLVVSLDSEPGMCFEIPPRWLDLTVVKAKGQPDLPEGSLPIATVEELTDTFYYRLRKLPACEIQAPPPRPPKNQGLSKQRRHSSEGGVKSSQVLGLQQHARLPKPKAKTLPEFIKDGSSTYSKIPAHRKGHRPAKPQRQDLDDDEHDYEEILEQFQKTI
inactive: [1] -0.035 | [2] 0.006 | [3] 0.004 | [4] 0.036 | [5] 0.031 | [6] -0.041 | [7] -0.024 | [8] -0.02 | [9] 0.042 | [10] 0.031 | [11] 0.029 | [12] -0.038 | [13] 0.059 | [14] -0.037 | [15] -0.009 | [16] 0.029 | [17] -0.051 | [18] -0.023 | [19] -0.042 | [20] 0.126

UBR5 (UniProt O95071)
inactive: [1] 0.005 | [2] -0.029 | [3] -0.024 | [4] -0.002 | [5] -0.012 | [6] -0.013 | [7] -0.033 | [8] -0.001 | [9] 0.007 | [10] 0.001 | [11] -0.001 | [12] -0.005 | [13] 0.01 | [14] -0.028 | [15] -0.005 | [16] 0.004 | [17] -0.011 | [18] 0.013 | [19] 0.016 | [20] 0.018

TTLL12 (UniProt Q14166)
Chain of UniProt Q14166 (Q14166 whole entry, looked up): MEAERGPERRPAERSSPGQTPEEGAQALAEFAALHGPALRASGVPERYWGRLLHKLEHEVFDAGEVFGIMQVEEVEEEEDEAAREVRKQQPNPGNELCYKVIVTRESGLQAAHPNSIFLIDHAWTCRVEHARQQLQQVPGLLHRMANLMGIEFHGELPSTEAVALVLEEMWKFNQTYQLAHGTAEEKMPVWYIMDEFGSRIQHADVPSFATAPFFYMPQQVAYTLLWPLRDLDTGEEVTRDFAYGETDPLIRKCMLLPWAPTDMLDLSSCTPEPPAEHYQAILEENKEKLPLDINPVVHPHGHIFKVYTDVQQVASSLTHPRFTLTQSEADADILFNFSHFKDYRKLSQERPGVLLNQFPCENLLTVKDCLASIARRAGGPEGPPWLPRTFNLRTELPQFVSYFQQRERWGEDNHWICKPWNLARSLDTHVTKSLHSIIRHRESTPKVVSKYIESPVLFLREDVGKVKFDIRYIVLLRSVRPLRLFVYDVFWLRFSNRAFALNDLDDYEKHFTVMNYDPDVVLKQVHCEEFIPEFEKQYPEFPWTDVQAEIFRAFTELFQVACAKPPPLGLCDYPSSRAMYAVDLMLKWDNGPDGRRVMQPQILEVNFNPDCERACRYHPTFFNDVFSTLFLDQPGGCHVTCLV
inactive: [1] 0.006 | [2] 0.049 | [3] -0.047 | [4] 0.036 | [5] 0.027 | [6] 0.005 | [7] -0.023 | [8] 0 | [9] 0.021 | [10] -0.016 | [11] -0.018 | [12] 0.003 | [13] 0.026 | [14] 0.005 | [15] 0.044 | [16] -0.026 | [17] -0.032 | [18] -0.008 | [19] 0.031 | [20] 0.012

TRIM25 (UniProt Q14258)
Chain of UniProt Q14258 (Q14258 whole entry, looked up): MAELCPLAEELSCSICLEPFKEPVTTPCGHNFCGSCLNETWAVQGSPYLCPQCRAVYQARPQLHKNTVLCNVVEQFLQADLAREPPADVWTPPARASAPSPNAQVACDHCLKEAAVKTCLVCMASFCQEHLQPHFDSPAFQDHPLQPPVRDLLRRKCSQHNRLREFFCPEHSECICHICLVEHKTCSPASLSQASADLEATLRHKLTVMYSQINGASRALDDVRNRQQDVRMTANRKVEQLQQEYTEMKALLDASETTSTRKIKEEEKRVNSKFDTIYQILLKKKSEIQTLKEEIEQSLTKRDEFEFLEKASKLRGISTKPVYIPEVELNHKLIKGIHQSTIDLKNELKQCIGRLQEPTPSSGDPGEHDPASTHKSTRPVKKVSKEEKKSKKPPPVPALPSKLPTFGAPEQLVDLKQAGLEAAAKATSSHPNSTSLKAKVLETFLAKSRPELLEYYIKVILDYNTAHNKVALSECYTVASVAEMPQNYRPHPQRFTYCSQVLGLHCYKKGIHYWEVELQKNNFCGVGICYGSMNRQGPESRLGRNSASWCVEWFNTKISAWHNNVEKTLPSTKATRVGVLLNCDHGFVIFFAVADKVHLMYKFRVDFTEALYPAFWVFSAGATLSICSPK
inactive: [1] -0.01 | [2] -0.024 | [3] 0.028 | [4] -0.004 | [5] -0.028 | [6] 0.032 | [7] 0.008 | [8] 0.064 | [9] 0.021 | [10] -0.009 | [11] -0.001 | [12] -0.001 | [13] -0.013 | [14] 0.055 | [15] -0.011 | [16] -0.002 | [17] -0.005 | [18] 0.005 | [19] 0.004 | [20] 0.006
